Bioassay records: PubChem, National Center for Advancing Translational Sciences (NCATS)
p53 reactivator: restores transcriptional activity of mutant p53 | H1299 p53-A138V BP100-luciferase reporter, luminescence, 24 h | Potency, µM (titrated, usually from 92.2 µM), inactives show top-dose activity change, positive = activation, actives largely listed as activators | 0.063% of 320,000 active; further: potency means the concentration at half of the fitted maximal effect; % of control where 0% means no effect; nearly all actives have a fitted effect of over 45% in size
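H1299 (p53-null), stable ts p53-A138V + BP100-Luc; 1000 cells/well, Opti-MEM/10% FBS; cpd 4 pt, 1:5; 24 h, 37 deg C, 5% CO2; detection reagent 10 min RT; luminescence.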
S-ASM inh: inhibitors of human secretory acid sphingomyelinase; P17405; placental ASM, HMU-PC fluorogenic substrate, 60 min; Potency, µM (doses to about 57.5 µM), for inactives: top-dose activity change, negative = inhibition, usual class: inhibitors; 0.006% of 340,000 active; AID 504937; further: potency means the concentration at half of the fitted maximal effect
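Fluorogenic HMU-PC substrate (9 uM final) is turned over by placental ASM in 60 min at 37 C after a 10 min compound preincubation. Reaction ended by alkaline stop (pH 10), with fluorescence read at 386/447 nm.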
MmCpn inh: M. maripaludis TRiC chaperonin inhibition; AID 504842; Potency, µM (highest dose often 76.9 µM), for the others: top-dose activity, negative = inhibition, usual class: inhibitors; purified Mm-Cpn ATPase, ADP Transcreener TR-FRET; 0.031% of 330,000 active; further: potency means the concentration at half of the fitted maximal effect; on the % scale 0 is the no-effect control and ±100 the full control effect; nearly all actives have a fitted effect of over 80% in size
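Compound-treated chaperonin, 25 nM final, turns over 10 uM ATP at 37°C for 30 min following a 10 min preincubation; ADP generated competes with ADP-d2 for Eu-cryptate antibody, lowering FRET.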
CCT modulator: changes cytosolic chaperonin activity. 0.3% of 360,000 active. purified chaperonin ATPase assay, HTRF ADP detection, 30 min. activity change, % (concentration not given with the values), hits read low; in the data active means activity change below about -30%; further: on the % scale 0 is the no-effect control and ±100 the full control effect
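TRiC at 40 or 20 nM final (batch-dependent) in 30 mM Tris pH 7.4, 100 mM KCl, 5 mM MgCl2, 1 mM DTT, with compound at single 76 uM and 10 uM ATP, 30 min at 37 deg C. ADP detected by HTRF Transcreener, 665/615 ratio.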
PINK1 expr mod: PINK1 expression modulation; PINK1 immunofluorescence, high-content cytometry, 24 h; Potency, µM (highest dose often 76.6 µM), without a hit: at the highest dose activation (PINK1 increase), actives largely listed as activators; 0.2% of 410,000 active; active means well fitted activation curve with a large enough effect; inconclusive means small, poorly fitted or top-dose-only effect; cell line not stated here; further: potency means the concentration at half of the fitted maximal effect; % of control where 0% means no effect; nearly all actives have a fitted effect of over 65% in size
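Decision-based qHTS: stable cells, 24 h exposure to five compound concentrations, CCCP as control. Fixed cells stained for PINK1 plus nuclear, mitochondrial and cell markers, cytometer read.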
ALOX12 inh: ALOX12 (human) lipoxygenase inhibition; AID 1671190; purified 12hLO, xylenol orange hydroperoxide absorbance; Potency, µM (series often up to 108 µM), for inactives: top-dose activity change, negative = inhibition, most hits filed as inhibitors; P18054; 1.1% of 580,000 active; further: potency means the concentration at half of the fitted maximal effect; on the % scale 0 is the no-effect control and ±100 the full control effect
Target sequence (P18054 whole entry, looked up): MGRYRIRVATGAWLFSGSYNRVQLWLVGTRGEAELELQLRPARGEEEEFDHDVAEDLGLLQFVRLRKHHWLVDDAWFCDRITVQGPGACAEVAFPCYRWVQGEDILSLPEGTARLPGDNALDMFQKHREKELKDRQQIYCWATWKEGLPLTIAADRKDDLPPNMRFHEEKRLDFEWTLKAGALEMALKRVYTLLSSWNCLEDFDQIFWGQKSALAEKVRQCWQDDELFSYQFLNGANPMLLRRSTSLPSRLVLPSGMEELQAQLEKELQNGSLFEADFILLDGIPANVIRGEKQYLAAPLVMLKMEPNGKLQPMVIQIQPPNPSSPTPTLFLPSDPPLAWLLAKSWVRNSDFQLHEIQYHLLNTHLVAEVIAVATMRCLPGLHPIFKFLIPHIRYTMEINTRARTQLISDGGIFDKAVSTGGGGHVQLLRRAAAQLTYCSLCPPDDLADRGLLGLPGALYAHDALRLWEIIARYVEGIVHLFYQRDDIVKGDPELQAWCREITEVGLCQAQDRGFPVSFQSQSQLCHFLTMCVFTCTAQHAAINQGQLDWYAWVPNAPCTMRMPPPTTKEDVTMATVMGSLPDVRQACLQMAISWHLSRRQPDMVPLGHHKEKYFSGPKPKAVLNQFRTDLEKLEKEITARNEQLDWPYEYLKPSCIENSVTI
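Purified human 12hLO (150 nM final) in 25 mM Hepes, 0.01% Triton X-100, pH 7.0 was preincubated 15 min at room temperature with compound. Then 40 uM arachidonic acid was added, 30 min. Hydroperoxide was read by Fe-XO absorbance ratio 573/405 nm.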
An asterisk follows results filed as active; ? = inconclusive; . = not tested or not shown; ! = not active in a repeat; [ ] = dose if it differs, or a comment. The list is not random: actives were taken first. Their share in the collection is about 1.4%. Unless noted, the call rests on the fitted dose curve; in most records, active means well fitted curve in the direction sought with a large enough effect; inconclusive means small, poorly fitted or top-dose-only effect, or another doubt; inactive means no such curve, though single readings can be large; an effect the other way counts as inactive or inconclusive.

SMILES | p53 reactivator | S-ASM inh | MmCpn inh | CCT modulator | PINK1 expr mod | ALOX12 inh
FC(F)C(F)(F)c1cc(-c2ccc(Cl)cc2)n[nH]1 | ? | -6% | 0% | -3 | 24% | 0%
CC(=O)NCC(=O)N1Cc2ccccc2CC2(CCCN(CC3CCNC3)C2)C1 (configuration not stated) | . | . | . | . | . | 4%[6.33 µM]
Oc1cccnc1SCc1ccccc1 | ? | 1% | 1% | 0 | 3% | 6.3µM*
COc1ccc(C)cc1N1CC(C(=O)Nc2ncn[nH]2)CC1=O (configuration not stated) | . | . | . | . | . | 19%
Cc1ccc(-c2ccc(/C=C/C(=O)c3ccccc3)o2)cc1Cl | . | . | . | . | . | 11µM*
CN(CC(=O)Nc1cccc(F)c1)C(=O)c1cc(-c2ccco2)nc2ccccc12 | -2% | . | 0% | -2 | -3% | 40µM*
O=C1C(=O)N(CCCO)C(c2ccc(Br)cc2)/C1=C(\O)c1ccc(Br)cc1 (configuration not stated) | . | 3% | -1% | 0 | 0% | 35µM*
CN1CCN(C(=O)c2ccccc2NC(=O)c2ccccc2Br)CC1 | 4% | -1% | 2% | 0 | 3% | 47%
C=CCOc1cccc(C2C(C(=O)c3ccco3)=C(O)C(=O)N2Cc2ccncc2)c1 (configuration not stated) | 11% | -2% | -2% | -1 | 1% | ?
C/C(=N\Nc1cccc([N+](=O)[O-])c1)c1ccccc1O | 8% | -11% | 2% | -2 | 0% | ?
Cc1ccc(NC(=O)c2cnc3ccccc3n2)nc1 | . | . | . | . | . | 25%
Cc1ccc(N2C(=O)CS(=O)C(c3ccccc3)C2=O)cc1C (configuration not stated) | 15% | -1% | -5% | -4 | 0% | 22µM*
Cc1onc(-c2c(F)cccc2Cl)c1C(=O)Nc1ccc(S(=O)(=O)N2CCOCC2)cc1 | -4% | 2% | -1% | -10 | 0% | -14%
Cc1cc(N2C(=O)CCS2(=O)=O)ccc1S(=O)(=O)NC(C)C | . | . | . | . | . | 12%
Oc1ccc(C(=S)N2CCN(c3cccc(Cl)c3)CC2)cc1 | -5% | -5% | 0% | 1 | 0% | ?
CC(C)(C)Cc1c(-c2ccc(Br)cc2)nc2ccc(Br)cn12 | . | . | . | -1 | 40µM* | ?
CCc1ccc2c(CN(C)CCOc3ccc(F)cc3)cc(=O)oc2c1 | . | . | . | . | . | 45µM*
CC(C)c1ccc2oc(-c3ccc(N)cc3O)nc2c1 | . | . | . | . | . | 35µM*
Oc1ccc(/C=N/N=C/c2ccc(O)c(O)c2)cc1O | . | 4% | -4% | -2 | 3% | 1.1µM*
CCOc1ccccc1NC(=O)CCS(=O)(=O)c1ccc2c(c1)CCN2C(=O)C1CC1 | . | . | . | . | . | -3%
CC(C)CNC(=O)CN1CCN(Cc2ncc(-c3ccccc3)o2)CC1 | . | . | . | . | . | 55%
Cc1ccc(C)c(S(=O)(=O)c2nnn3c2nc(N2CCCCC2)c2ccccc23)c1 | . | . | . | . | . | 2%[6.33 µM]
Cn1c(C(=O)Nc2ccc(Cl)cc2)cc2cc(Cl)ccc21 | 27% | -4% | 0% | 3 | 6% | 18µM*
COc1ccc(C(=O)/C(C#N)=N/Nc2ccccc2[N+](=O)[O-])cc1 | 22% | -13% | 2% | 1 | ? | -27%
CC12CCC(C[N+](C)(C)C1)C2(C)C (configuration not stated) | -1% | 4% | -3% | 1 | 0% | ?
SMILES | p53 reactivator | S-ASM inh | MmCpn inh | CCT modulator | PINK1 expr mod | ALOX12 inh
O=C1C(n2ccc3ccccc32)c2cccc(F)c2N1Cc1ccc(C(F)(F)F)cc1 (configuration not stated) | . | . | . | . | . | 45µM*
CCOC(=O)N1CCN(CC(=O)Nc2oc3ccccc3c(=O)c2-c2ccc(F)cc2)CC1 | . | . | . | . | . | 12%
O=c1[nH]c(=O)n(-c2ccc(F)cc2)c2c1C(C(F)(F)F)(C(F)(F)F)N=C(c1ccc(F)cc1)N2 | 0% | . | 2% | -1 | 10µM* | 2%
O=C(Nc1cccc2nsnc12)c1ccc(-c2ccc(Br)cc2)o1 | 25% | 50% | -3% | -1 | ? | 35µM*
Cc1ccc(-c2cc(C(=O)N3CCCC(C(F)(F)F)C3)c3ccccc3n2)o1 (configuration not stated) | 4% | . | -4% | 0 | -1% | 7.9µM*!
O=C(CSc1nc2ccc(Cl)cc2[nH]1)c1ccc2c(c1)OCO2 | -29% | 2% | 2% | -2 | 3%[38.3 µM] | 11µM*
CCN(CC)c1ccc(NS(=O)(=O)c2ccc(C(C)C)cc2)cc1C(=O)O | . | . | . | . | . | -28%
COC(=O)c1cc(NC(=O)c2cccc(C(F)(F)F)c2)c(=O)oc1C | 1% | 0% | 1% | -2 | 6% | 1%
Cc1cc(NC(=O)COc2ccc3c(C(C)C)cc(=O)oc3c2)no1 | . | . | . | . | . | -5%
Cc1ccc2cc(C(=O)NC3CCS(=O)(=O)C3)[nH]c2c1 (configuration not stated) | . | . | . | . | . | 0%
O=C1C=C(c2ccccc2)C[C@H](c2cccs2)[C@H]1n1nnc([N+](=O)[O-])n1 | 8% | -9% | -3% | -1 | 1% | 50µM*
CCC(Oc1ccc(F)cc1)C(=O)N1CCC(c2nc3ccccc3o2)CC1 (configuration not stated) | . | . | . | . | . | 16%
CCOc1ccc(C(=S)NC2CCCCC2)cc1OC | 7% | -3% | -3% | -3 | 1%[38.3 µM] | 22µM*
CCc1nnc(NC(=O)CSc2nc3cc4c(cc3cc2CC)OCCO4)s1 | 5% | -1% | -1% | -4 | 11µM* | -11%
Cc1ccc(OCC(=O)N/N=C/C=C/c2ccco2)c(Br)c1 | . | -10% | -1% | 1 | 1% | 40µM*
Fc1ccc(Br)cc1/C=N/Nc1c(Cl)cc(Cl)cc1Cl | . | . | . | . | . | 18µM*
O=C(NC(=S)Nc1ccc(Oc2ccccc2)cc1)c1ccc(Cl)cc1 | 17% | -2% | 0% | -4 | 1%[38.3 µM] | ?
Fc1ccccc1CSCCNC(=S)Nc1ccccc1 | . | . | . | . | . | 35µM*
CC/C(=N\NC(=S)Nc1cc(C)ccc1C)c1ccc(OC(F)F)cc1 | 2% | -4% | 1% | 1 | 25% | 32µM*
Fc1ccc(-[n+]2nc(Nc3ccccc3)sc2-c2ccc(OCc3ccccc3)cc2)cc1 | 4% | 11% | ? | -2 | ? | 40µM*
CCOC(=O)C1=CNS(=O)(=O)NC1c1ccc2ccccc2c1 (configuration not stated) | 0% | -6% | 1% | -2 | 1% | 32µM*
